For 38 sequences, binding signal results are on record in publication doi:10.1101/2024.03.05.583629.

In this assay the target is pT7_6His-AlfaTag-ZIF268 (human, UniProt P18146 335-423). The experiment in a line: PADIT-seq. The following applies: dsDNA, one strand shown.
“CTCGAGGATATCAAGATCTGGCCTCGGCGCGTGGTAGGGAACCTCTAGCTAGCCGACTCACTATAGGGATAATCGCCCTGAGCAAAGACC”: the binding signal was determined as 0.402 ± 0.089 log2FC.

With “CTCGAGGATATCAAGATCTGGCCTCGGCGCGTGGATGGGAACCTCTAGCTAGCCGACTCACTATAGGGATAATCGCCCTGAGCAAAGACC”, the binding signal was determined as 0.000457 ± 0.106 log2FC.

As to “CTCGAGGATATCAAGATCTGGCCTCGGCGCGTGGAGAGGAACCTCTAGCTAGCCGACTCACTATAGGGATAATCGCCCTGAGCAAAGACC”, the binding signal worked out at 0.18 ± 0.105 log2FC.

For the sequence “CTCGAGGATATCAAGATCTGGCCTCGGCGCGTGGGACGGAACCTCTAGCTAGCCGACTCACTATAGGGATAATCGCCCTGAGCAAAGACC”, the binding signal was found to be 1.73 ± 0.101 log2FC.

“CTCGAGGATATCAAGATCTGGCCTCGGCAGACCACGCGGAACCTCTAGCTAGCCGACTCACTATAGGGATAATCGCCCTGAGCAAAGACC” returned a binding signal of 0.0219 ± 0.102 log2FC.

In the case of “CTCGAGGATATCAAGATCTGGCCTCGGCCGCCCAAAAGGAACCTCTAGCTAGCCGACTCACTATAGGGATAATCGCCCTGAGCAAAGACC”, the binding signal came out at 0.0465 ± 0.0996 log2FC.

Consider “CTCGAGGATATCAAGATCTGGCCTCGGCGCGAGGGCGGGAACCTCTAGCTAGCCGACTCACTATAGGGATAATCGCCCTGAGCAAAGACC”, for which the binding signal was determined as 0.751 ± 0.109 log2FC.

As for “CTCGAGGATATCAAGATCTGGCCTCGGCGTCCCACGCGGAACCTCTAGCTAGCCGACTCACTATAGGGATAATCGCCCTGAGCAAAGACC”, the binding signal amounted to 0.365 ± 0.0872 log2FC.

“CTCGAGGATATCAAGATCTGGCCTCGGCTTGCCACGCGGAACCTCTAGCTAGCCGACTCACTATAGGGATAATCGCCCTGAGCAAAGACC” had a binding signal of 0.107 ± 0.166 log2FC.

Sequence “CTCGAGGATATCAAGATCTGGCCTCGGCGCGTGGATTGGAACCTCTAGCTAGCCGACTCACTATAGGGATAATCGCCCTGAGCAAAGACC” yielded a binding signal of 0.000823 ± 0.102 log2FC.

The sequence “CTCGAGGATATCAAGATCTGGCCTCGGCATACCACGCGGAACCTCTAGCTAGCCGACTCACTATAGGGATAATCGCCCTGAGCAAAGACC” registered a binding signal of 0.123 ± 0.0818 log2FC.

Take “CTCGAGGATATCAAGATCTGGCCTCGGCCGCCCACTCGGAACCTCTAGCTAGCCGACTCACTATAGGGATAATCGCCCTGAGCAAAGACC”: the binding signal was 0.873 ± 0.0842 log2FC.

“CTCGAGGATATCAAGATCTGGCCTCGGCGCGTGGGGGGGAACCTCTAGCTAGCCGACTCACTATAGGGATAATCGCCCTGAGCAAAGACC” displayed a binding signal of 1.28 ± 0.104 log2FC.

For “CTCGAGGATATCAAGATCTGGCCTCGGCCGCGGTCGCGGAACCTCTAGCTAGCCGACTCACTATAGGGATAATCGCCCTGAGCAAAGACC”, the binding signal came to 0.00429 ± 0.0911 log2FC.

As to “CTCGAGGATATCAAGATCTGGCCTCGGCGCGTGGTTCGGAACCTCTAGCTAGCCGACTCACTATAGGGATAATCGCCCTGAGCAAAGACC”, the binding signal worked out at 0.121 ± 0.0856 log2FC.

Sequence “CTCGAGGATATCAAGATCTGGCCTCGGCCGCCCACACGGAACCTCTAGCTAGCCGACTCACTATAGGGATAATCGCCCTGAGCAAAGACC” came in with a binding signal of 1.63 ± 0.0957 log2FC.

Take “CTCGAGGATATCAAGATCTGGCCTCGGCGCGTAGGCGGGAACCTCTAGCTAGCCGACTCACTATAGGGATAATCGCCCTGAGCAAAGACC”: the binding signal came out at 3.65 ± 0.0875 log2FC.

Sequence “CTCGAGGATATCAAGATCTGGCCTCGGCCGCCCACCAGGAACCTCTAGCTAGCCGACTCACTATAGGGATAATCGCCCTGAGCAAAGACC” gave a binding signal of 0.0728 ± 0.0981 log2FC.

“CTCGAGGATATCAAGATCTGGCCTCGGCCGCCCATACGGAACCTCTAGCTAGCCGACTCACTATAGGGATAATCGCCCTGAGCAAAGACC” yielded a binding signal of 0.364 ± 0.092 log2FC.

Sequence “CTCGAGGATATCAAGATCTGGCCTCGGCCAGTGGGCGGGAACCTCTAGCTAGCCGACTCACTATAGGGATAATCGCCCTGAGCAAAGACC” returned a binding signal of 1.87 ± 0.0948 log2FC.

For “CTCGAGGATATCAAGATCTGGCCTCGGCCGCACACGCGGAACCTCTAGCTAGCCGACTCACTATAGGGATAATCGCCCTGAGCAAAGACC”, the binding signal was determined as 0.422 ± 0.0927 log2FC.

Turning to “CTCGAGGATATCAAGATCTGGCCTCGGCGCGTGGCGCGGAACCTCTAGCTAGCCGACTCACTATAGGGATAATCGCCCTGAGCAAAGACC”, the binding signal amounted to 0.0413 ± 0.108 log2FC.

Sequence “CTCGAGGATATCAAGATCTGGCCTCGGCGCGTGGATCGGAACCTCTAGCTAGCCGACTCACTATAGGGATAATCGCCCTGAGCAAAGACC” returned a binding signal of 0.142 ± 0.102 log2FC.

“CTCGAGGATATCAAGATCTGGCCTCGGCAGGTGGGCGGGAACCTCTAGCTAGCCGACTCACTATAGGGATAATCGCCCTGAGCAAAGACC”: the binding signal was determined as 2.15 ± 0.0839 log2FC.

In the case of “CTCGAGGATATCAAGATCTGGCCTCGGCCGCCAACGCGGAACCTCTAGCTAGCCGACTCACTATAGGGATAATCGCCCTGAGCAAAGACC”, the binding signal came out at 0.204 ± 0.0826 log2FC.

For the sequence “CTCGAGGATATCAAGATCTGGCCTCGGCGCGTGGTGTGGAACCTCTAGCTAGCCGACTCACTATAGGGATAATCGCCCTGAGCAAAGACC”, the binding signal was 0.166 ± 0.105 log2FC.

For the sequence “CTCGAGGATATCAAGATCTGGCCTCGGCCGCGGCCGCGGAACCTCTAGCTAGCCGACTCACTATAGGGATAATCGCCCTGAGCAAAGACC”, the binding signal is 0.0714 ± 0.102 log2FC.

For the sequence “CTCGAGGATATCAAGATCTGGCCTCGGCGCGTGAGCGGGAACCTCTAGCTAGCCGACTCACTATAGGGATAATCGCCCTGAGCAAAGACC”, the binding signal worked out at 0.00935 ± 0.101 log2FC.

The sequence “CTCGAGGATATCAAGATCTGGCCTCGGCGCGCGTGCGGGAACCTCTAGCTAGCCGACTCACTATAGGGATAATCGCCCTGAGCAAAGACC” came in with a binding signal of 0.0362 ± 0.119 log2FC.

In turn, “CTCGAGGATATCAAGATCTGGCCTCGGCGGGTGGGCGGGAACCTCTAGCTAGCCGACTCACTATAGGGATAATCGCCCTGAGCAAAGACC” showed a binding signal of 1.66 ± 0.0839 log2FC.

Take “CTCGAGGATATCAAGATCTGGCCTCGGCCGCCCAAGTGGAACCTCTAGCTAGCCGACTCACTATAGGGATAATCGCCCTGAGCAAAGACC”: the binding signal was 0.0066 ± 0.0917 log2FC.

“CTCGAGGATATCAAGATCTGGCCTCGGCGCGTGGGATGGAACCTCTAGCTAGCCGACTCACTATAGGGATAATCGCCCTGAGCAAAGACC” returned a binding signal of 2.17 ± 0.107 log2FC.

In turn, “CTCGAGGATATCAAGATCTGGCCTCGGCGCGTCGGCGGGAACCTCTAGCTAGCCGACTCACTATAGGGATAATCGCCCTGAGCAAAGACC” registered a binding signal of 0.627 ± 0.116 log2FC.

For the sequence “CTCGAGGATATCAAGATCTGGCCTCGGCGCGTGGCGTGGAACCTCTAGCTAGCCGACTCACTATAGGGATAATCGCCCTGAGCAAAGACC”, the binding signal is 0.0995 ± 0.108 log2FC.

In the case of “CTCGAGGATATCAAGATCTGGCCTCGGCCGCCCACGAGGAACCTCTAGCTAGCCGACTCACTATAGGGATAATCGCCCTGAGCAAAGACC”, the binding signal is 0.778 ± 0.094 log2FC.

The sequence “CTCGAGGATATCAAGATCTGGCCTCGGCCGCCCACCGGGAACCTCTAGCTAGCCGACTCACTATAGGGATAATCGCCCTGAGCAAAGACC” showed a binding signal of 0.114 ± 0.0972 log2FC.

Take “CTCGAGGATATCAAGATCTGGCCTCGGCAACCCACGCGGAACCTCTAGCTAGCCGACTCACTATAGGGATAATCGCCCTGAGCAAAGACC”: the binding signal amounted to 0.721 ± 0.102 log2FC.

For “CTCGAGGATATCAAGATCTGGCCTCGGCCGCCCACGGGGAACCTCTAGCTAGCCGACTCACTATAGGGATAATCGCCCTGAGCAAAGACC”, the binding signal was found to be 1.11 ± 0.0917 log2FC.
